Laboratory results published in PubChem BioAssay AID1851 (National Center for Advancing Translational Sciences (NCATS), 2009).
“And” between values parts separate entries of the source, which are not always exact repeats. Equal entries are not always repeated. The whole screen tested about 16,000 compounds, of which about 5,100 (32%) were called active. Roughly 25% stayed inconclusive and do not appear here. Calls follow the shape of the dose curve; as a rule, active = well fitted curve in the direction sought with a large enough effect; inconclusive = small, poorly fitted or top-dose-only effect, or effect the other way; inactive = no such curve, though single readings can be large or run the other way. The list shows a part of the results.

Target: Cytochrome P450 3A4 (Homo sapiens) (UniProt P08684)
Sequence (P08684 whole entry, looked up): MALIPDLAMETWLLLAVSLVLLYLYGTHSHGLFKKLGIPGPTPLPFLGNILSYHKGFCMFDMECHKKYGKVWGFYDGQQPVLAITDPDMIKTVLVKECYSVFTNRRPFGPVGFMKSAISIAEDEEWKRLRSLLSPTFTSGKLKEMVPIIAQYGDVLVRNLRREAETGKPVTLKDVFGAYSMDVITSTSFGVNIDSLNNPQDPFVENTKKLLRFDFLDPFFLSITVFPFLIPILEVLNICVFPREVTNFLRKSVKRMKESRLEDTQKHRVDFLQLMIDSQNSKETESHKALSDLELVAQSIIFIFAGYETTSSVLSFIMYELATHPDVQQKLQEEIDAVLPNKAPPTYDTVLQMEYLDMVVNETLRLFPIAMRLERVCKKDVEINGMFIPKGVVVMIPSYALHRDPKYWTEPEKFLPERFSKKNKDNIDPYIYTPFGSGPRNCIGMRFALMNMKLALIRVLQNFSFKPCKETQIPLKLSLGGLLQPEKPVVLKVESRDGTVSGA
Test: Cytochrome panel assay with activity outcomes
Conditions: recombinant CYP, pro-luciferin dealkylation, luminescence, p450-cyp3a4; series mostly up to 57.1 µM
% is scaled to controls: 0 for no effect and ±100 for the full control effect.

Compound | AC50 | activity, negative = inhibition
COC(=O)c1cccc(C(=O)Nc2ccc(C)cc2)n1 | 12.6 µM (active) | 
CN(C)CCSCCO |  | -12.3% [at 11.4 µM] (inactive)
O=C(NNC(=O)c1ccccc1O)c1ccc(Cl)cc1 | inactive | 
CCC[C@H]1C(=O)N2C(N(C)C)=Nc3ccc(C)cc3N2C1=O |  | -23.4% [at 25.6 µM] (inactive)
COc1cc(OC)c(C#N)c(S(=O)(=O)Cc2ccccc2)c1 | 25.1 µM (active) | 
COc1ccccc1N1CCN(CCCCN2C(=O)CCC2=O)CC1 | inactive | 
Cc1ccc(SCCCn2cnc3ccccc3c2=O)cc1 | 11.2 µM (active) | 
CCc1cccc(CC)c1NC(=O)CN(CC(=O)O)CC(=O)O | inactive | 
O=c1cnc2cnc(Nc3ccccc3)nc2n1Cc1cccs1 | 15.8 µM (active) | 
O=c1c(-c2ccccc2)nc2cnc(N3CCNCC3)nc2n1C1CC1 | 12.6 µM (active) | 
Cc1cc(C)n(-c2nnc(C)n2/N=C/c2ccccc2OCc2ccccc2Cl)n1 | 2.24 µM (active) | 
COc1ccc(C(=O)N2CCC[C@@]3(CCN(Cc4ccccc4)C3)C2)cc1 | 10 µM (active) | 
O=C(O)c1cc(-c2ccc3cc4c(cc3c2)OCO4)nc2ccccc12 |  | -17.7% [at 11.4 µM] (inactive)
COc1ccc(-c2ccc3c(n2)CCCN3C[C@H](O)CN2CCCc3nc(-c4ccc(Br)cc4)ccc32)cc1 |  | -28.9% [at 11.4 µM] (inactive)
Cc1ccc(N(C(C)C(=O)Nc2cc(Cl)ccc2Oc2ccccc2)S(C)(=O)=O)cc1 (stereo not drawn) | 4.47 µM (active) | 
C[C@H](CO)NC(=O)[C@@H]1C[C@H]1[C@@H](NP(=O)(c1ccccc1)c1ccccc1)c1ccccc1 | 12.6 µM (active) | 
CCn1c(SCC(=O)N2CCOCC2)nc2oc3c(Cl)cc(Cl)cc3c(=O)c2c1=O | 11.2 µM (active) | 
CN(C)C(=O)c1ccc(-c2nc(N(C)Cc3ccco3)c3ccccc3n2)cc1 | inactive | 
CC#CCOC(=O)c1c(C)nc2sc3c(c2c1N)CC[C@@H](O)C3 | 3.16 µM (active) | 
CCCC1(C)Nc2ccccc2-c2nc3ccccc3n21 (stereo not drawn) | 12.6 µM (active) | 
CCC(=O)Nc1nnc(C(C)(C)C)s1 | inactive | 
O=Nc1ccc(NOC(=O)c2ccc(Br)cc2)cc1 | inactive | 
COc1ccc(CC(=S)N2CCOCC2)cc1OC |  | -2.8% [at 2.29 µM] (inactive)
CCc1ccc(NC(=O)Cn2nc(C(F)(F)F)c3c2CCC3)cc1 | 12.6 µM (active) | 

Compound | AC50 | activity, negative = inhibition
O=C(CCN1C(=O)c2ccccc2C1=O)Oc1ccc2ccccc2c1 | inactive | 
c1ccc2oc(C3=NCCN3)cc2c1 | inactive | 
C[C@H]1O[C@@H](CC(=O)O)Cc2c1c(O)c1c(O)cc(-c3cc(=O)c4c(=O)c5c(c(=O)c=4c3=O)C[C@H](CC(=O)O)O[C@@H]5C)c(O)c1c2O |  | -6.62% [at 11.4 µM] (inactive)
O=C(O)c1cccnc1SCC(=O)N1CCCCCC1 | inactive | 
O=C(c1csnn1)N1CCC2(CC1)CCN(c1ccccc1)CC2 | inactive | 
CCC(C)(C)n1nnnc1C(c1cc2cc3c(cc2[nH]c1=O)OCO3)N1CCCCC1 (stereo not drawn) | 1.58 µM (active) | 
O=C(O)c1cc(=O)c2c(OCC(O)COc3cccc4oc(C(=O)O)cc(=O)c34)cccc2o1 |  | 5.11% [at 25.6 µM] (inactive)
N[C@@H](C(=O)O)[C@H](CC(=O)O)c1ccc(Cl)cc1 | inactive | 
CC1CC(C)CN(C(=O)CSc2nnc(CSc3ncccn3)n2C)C1 (stereo not drawn) |  | 3.75% [at 2.29 µM] (inactive)
CC(C)[C@](N)(C(=O)O)c1ccccc1 |  | -13.2% [at 11.4 µM] (inactive)
COc1ccc(NC(=O)Cn2cccc2)c(OC)c1 | inactive | 
C/C(=N\OC(=O)c1ccc(F)cc1)c1nccs1 | inactive | 
O=C(NNC(=O)c1ccncc1)c1ccncc1 |  | -9.5% [at 11.4 µM] (inactive)
Cn1c(=O)[nH]c(=O)c2c1nc(CN(Cc1ccccc1)Cc1ccccc1)n2CCN1CCOCC1 | 4.47 µM (active) | 
O=C(NCCc1ccc(Cl)cc1)Nc1cccc(Cl)c1 | 14.1 µM (active) | 
Cc1ccc(CC(=O)N2CCN(c3cccc(C(F)(F)F)c3)CC2)cc1 | 3.98 µM (active) | 
COc1ccc(-c2c(C)oc3c(CN4CCN(CCO)CC4)c(O)ccc3c2=O)cc1OC |  | -0.572% [at 11.4 µM] (inactive)
COc1ccccc1CNc1ncncc1-c1ccc2c(c1)OCO2 | 0.2 µM (active) | 
Cc1cc(C)cc(NC(=O)N2CCCC2C(=O)Nc2ccc(-n3cnnn3)c(C)c2)c1 (stereo not drawn) | 5.01 µM (active) | 
CCn1c(-c2ccccc2Cl)nn(CC(=O)Nc2cc(Cl)ccc2Cl)c1=S | 5.01 µM (active) | 
Cc1noc(C)c1-c1cncnc1NC1CC1 | 7.94 µM (active) | 
N#Cc1ccc(C(c2nnnn2Cc2ccccc2)N2CCCC2)cc1 (stereo not drawn) | 7.94 µM (active) | 
CN(C)S(=O)(=O)Oc1cccc(C(=O)Nc2ccccc2Cl)c1 |  | -12.3% [at 11.4 µM] (inactive)
CCOC(=O)CSc1cc(CS(=O)c2ccc(Cl)cc2)nc(-c2ccccc2)n1 (stereo not drawn) | 7.08 µM (active) | 

Compound | AC50 | activity, negative = inhibition
Cc1c(Nc2cc(N3CCCC(C)C3)c3nonc3c2[N+](=O)[O-])c(=O)n(-c2ccccc2)n1C (stereo not drawn) | inactive | 
CC(C)CN1CCCC2(CCN(S(=O)(=O)c3ccccc3)CC2)C1 | 15.8 µM (active) | 
COc1ccccc1-c1cncnc1NCc1cccs1 | 0.398 µM (active) | 
CCOC(=O)CN1N=C(/C=C/c2ccc(C)cc2)CCC1=O | inactive | 
CC(C)CNC(=O)O |  | -6.31% [at 11.4 µM] (inactive)
O=C(Nc1cnn(Cc2ccc(Cl)cc2)c1)c1ccc([N+](=O)[O-])cc1 |  | -0.424% [at 2.29 µM] (inactive)
C/C(=N/OC(=O)c1cccc(Cl)c1)c1nccs1 | inactive | 
Nc1[nH]c(=S)[nH]c(=O)c1N=Nc1c(Br)cc(S(N)(=O)=O)cc1Br |  | -21% [at 11.4 µM] (inactive)
CCN(CC)CC[n+]1ccc2c(C)c3[nH]c4ccc(O)cc4c3c(C)c2c1 |  | -18.3% [at 11.4 µM] (inactive)
COc1ccccc1CNc1nc(-c2cccc(C#N)c2)nc2ccccc12 | 10 µM (active) | 
NC[C@H](O)C1CCCCCCC1 | inactive | 
Cn1c(=O)n2n(c1=O)[C@H]1[C@H](O)[C@H]3O[C@H]3C(=O)[C@H]1CC2 |  | -16.9% [at 11.4 µM] (inactive)
CSc1nnc(-c2sccc2OCc2ccccc2)n1C | inactive | 
O=C(O)COc1ccc(OCCNC[C@@H](O)COc2ccccc2)cc1 | inactive | 
Cc1cccc(C(=O)NN(C)c2nc(-c3ccccc3)nnc2C(F)(F)F)c1 | inactive | 
CCn1c(SCC(=O)OC)nc2sc3c(c2c1=O)CCC3 | inactive | 
CCc1ccc(NC(=S)N2CCN(c3cccc(C(F)(F)F)c3)CC2)cc1 | inactive | 
O=C(Nc1ccc(Cl)c(C(F)(F)F)c1)C1CCCN(S(=O)(=O)c2cnc[nH]2)C1 (stereo not drawn) | 0.126 µM (active) | 
c1ccc(SCCc2ccncc2)cc1 | 2.51 µM (active) | 
C[C@@H](C1=C(CCN(C)C)Cc2ccccc21)c1ccccn1 | inactive | 
N[C@@H](Cc1nn[nH]n1)C(=O)O |  | -2.7% [at 11.4 µM] (inactive)
CN(CCO)Cc1ncccc1O |  | -9.73% [at 11.4 µM] (inactive)
Cc1ccc(-n2nnnc2SCC(=O)NNC(=O)c2ccco2)c(C)c1 | 22.4 µM (active) | 
c1ccc(N2CCN(CCCOc3ccc4c(c3)OCO4)CC2)cc1 | 3.16 µM (active) | 

Compound | AC50 | activity, negative = inhibition
O=C(CCN1C(=O)/C(=C/c2cccc(Br)c2)SC1=S)NNC(=O)c1cccnc1 | 3.16 µM (active) | 
CCc1ccccc1N1C(=O)c2cccc3c(N4CCOCC4)c([N+](=O)[O-])cc(c23)C1=O | inactive | 
COC(=O)C/C=C\[C@@H](C)[C@@H](/C=N\O[C@@H](C)c1cn([C@H](CO)Cc2ccccc2)nn1)NS(=O)(=O)c1ccc(C)cc1 | 3.98 µM (active) and 2 µM (active) | 
CC(C)=C[C@H]1[C@@H](COC(=O)c2ccccc2Cl)C1(C)C |  | -18.7% [at 11.4 µM] (inactive)
CCN1C(=O)C=CC1=O | inactive | 
CC(C)C[C@H](NC(=O)[C@@H](O)[C@H](N)Cc1ccccc1)C(=O)O | inactive | 
Cc1cccc(NC(=O)Cn2c(=O)n3nc(CCn4nc(C)cc4C)nc3c3ccccc32)c1 | 5.01 µM (active) | 
COCCn1c(=O)c(-c2ccc(Cl)cc2)nc2cnc(N3CCOCC3)nc21 | inactive | 
NC(N)=NC(=O)Cc1c(Cl)cccc1Cl | inactive | 
CCN(CC)C(=O)COc1ccc(S(=O)(=O)N2CCOCC2)cc1 |  | -4.69% [at 11.4 µM] (inactive)
C[N+]1(C)CCO[C@](O)(c2ccccc2)C1 |  | -8.04% [at 11.4 µM] (inactive)
CC1(C)Cc2c(sc3nc(-c4ccccc4)n(N)c(=O)c23)CO1 | inactive | 
CCOC(=O)[C@H](CCc1ccccc1)N[C@@H](C)C(=O)N1CCC[C@H]1C(=O)O | inactive | 
COc1ccc(CNc2nc(-c3c(C)noc3C)nc3ccccc23)c(OC)c1 | 2.51 µM (active) | 
Nc1cc(S(=O)(=O)O)cc2ccc(S(=O)(=O)O)cc12 |  | -1.64% [at 11.4 µM] (inactive)
CC1Cc2ccccc2N1C(=O)C1CCCCN1S(=O)(=O)c1ccccc1 (stereo not drawn) | 7.94 µM (active) | 
CCCn1cnc2c(SCC(=O)O)nc(N)nc21 |  | -4.33% [at 11.4 µM] (inactive)
CC(C)(C)NC(=O)CSc1nnc(Cc2ccc3c(c2)OCO3)n1C1CCCCC1 | 0.447 µM (active) | 
CCCC[C@H]1C[C@@H]1[C@@H]1N(P(=O)(c2ccccc2)c2ccccc2)[C@](CO)(c2ccccc2)CC12CC2 | 2 µM (active) | 
CN1CCN(c2ncc3nc(-c4ccccc4)c(=O)n(C)c3n2)CC1 | inactive | 
O=C(N/C(=C\c1cccs1)C(=O)N1CCCCCC1)c1ccccc1 | 7.94 µM (active) | 
